# The campaign covered roughly 65,000 compounds. About 2,100 (3.2%) showed an effect of 50% or more. The median lay at about -52%. The sample as a whole holds a higher share of strong results than the screen did.
# Test system: Plasmodium falciparum
# Experiment: Screen against P. falciparum Asexual Blood Stage (ABS), at 5uM
# Type: functional, Dd2
# Conditions: tested at 5 uM
row,Compound,INHIBITION
1,CN(C)CC1(O)CCCN(c2noc(-c3ccccc3)n2)CC1 (configuration not stated),-3.62%
2,CNC(=O)c1cnc(C=Cc2cc(OC)c(O)c(OC)c2)s1,-64.8%
3,CCCN(CCC)c1ncc(S(=O)(=O)c2ccccc2)c(N)n1,-9.26%
4,CNC(=O)c1ccc(CN2CCN(C3=NCC(C)(C)S3)CC2)cc1,-92%
5,O=C(Nc1ccncc1)NC1CCN(c2ccccc2OC(F)F)C1 (configuration not stated),64.4%
6,OCCCNc1nc(O)c2c(n1)-c1ccccc1CC21CCCCC1,4.32%
7,OC1(Cn2ccc3ncccc32)CCN(Cc2cccs2)CC1,4.9%
8,CC(=O)N[C@@H]1CN(C2CCN(c3cccc(Cl)c3)CC2)C[C@H]1C(C)C,-10.3%
9,c1cncc(COCc2nnc3n2CCN(Cc2ccsc2)C3)c1,-113%
10,CCN(Cc1ccccc1)C(=O)CCN1C[C@@H](C(=O)O)[C@H](C2CC2)C1,-49.1%
11,COc1ccc(S(=O)(=O)NC(=O)COc2ccc3c(c2)CCC3)cc1,-119%
12,c1cc(CNCc2ccnc(N3CCOCC3)c2)c2c(c1)OCO2,-31.4%
13,C=C/C=c1\c(=C/C)oc2c(NCc3ccccc3)nc(C)nc12,3.94%
14,Cc1ccc(CN(Cc2ccncc2)C2CC(C)(C)NC(C)(C)C2)o1,66.9%
15,CSC1=Nc2c(cnn2-c2ccccc2)C2=NCCCN12,9.95%
16,CS(=O)(=O)N1C[C@H]2CC[C@@H](C1)N(C/C=C/c1ccc(F)cc1)C2,-43.1%
17,Nc1ncccc1C(=O)NCc1cccc(Br)c1,-72%
18,COc1cccc(CN2CC(=O)N(c3ccccc3C)CC2C)c1OC (configuration not stated),53.8%
19,Cc1cc2c(c(-c3cncc(C(=O)N4CCCC4)n3)c1)OC(CN)C2 (configuration not stated),4.12%
20,CCc1nc(CN2CCCC(NCc3cccc(C(N)=O)c3)C2)no1 (configuration not stated),-86.3%
21,Cc1ccc(OC2(C(=O)NC(C)Cc3ccsc3)CCNCC2)cc1 (configuration not stated),52.5%
22,CCS(=O)(=O)N1CCc2cc(C(=O)NC)c(NCC3CC3)nc2CC1,-28%
23,c1cc(NCc2ccncc2)nc(C2CCCNC2)c1 (configuration not stated),-2.22%

row,Compound,INHIBITION
1,COc1ccc2nnc(CCCC(=O)NCCc3ccccn3)n2n1,-138%
2,Cc1[nH]c(=O)[nH]c(=O)c1CN1CCCC(CCc2ccccc2F)C1 (configuration not stated),-26.5%
3,c1coc(CN2CCC3(CCOCC3COCC3CC3)CC2)c1 (configuration not stated),62.3%
4,Cc1cnc(-n2cnnc2)c(-c2cccc3c2CCNC3)c1,-35%
5,COc1ccc(C(O)CN2CC(n3nc(C)cc3C)C2)cc1 (configuration not stated),49.2%
6,O=C(c1ccc(F)cc1)N1CCN2C[C@H](OCc3cccnc3)C[C@H]2C1,1.13%
7,CC(C)COCCNC1CCN(c2ccccn2)CC1,61.2%
8,CN1CCN(c2ccccc2CNC(=O)CSC(F)(F)F)CC1,67.3%
9,CC(C)N(C)C(=O)c1ccc(CNc2ccncc2Cl)cc1,24.6%
10,N#Cc1cccc(CN2C(=O)c3ccccc3CS2(=O)=O)c1,-37.5%
11,COc1cc2c(cc1CN1CCCCC1CN1CCOCC1)CCC2 (configuration not stated),65.9%
12,Cc1ncc2c(n1)CN(Cc1nnc(Cc3ccccc3)o1)CC2,-25%
13,O=C(C1CC1)N1CC[C@H](c2nc3ccccc3o2)C1,50.1%
14,Cc1ccc(C(=O)NCc2cc(F)ccc2N2CCCN(C)CC2)o1,34.9%
15,O=C(O)C1(Cc2cc(-c3ccc(F)cc3)no2)CCOCC1,-19.8%
16,Cn1ccnc1CN1CCCC1CCc1ccccc1 (configuration not stated),37.6%
17,Fc1cccnc1Oc1cc(F)c(CN2CCCC2)c(Cl)c1,-49.5%
18,O=C(NCCn1ccnc1)c1ccn(-c2cccc(F)c2)n1,-1.32%
19,CCOC(=O)CN(C)Cc1cnc(C)s1,-142%
20,COc1ccc(Cn2c(C3CCNCC3)cc3cccnc32)cc1,66.9%
21,CC1=N[C@@]2(CC[C@@H]3CN(Cc4ccccc4)C[C@@H]32)C(=O)N1CC1CC1,17.7%
22,Cc1nc(N2CCOCC2)nc2c1CCN(C(=O)N1CCCC1)CC2,-112%
23,COc1ccc(-c2ccc(C3CNCCO3)nc2)cc1 (configuration not stated),65%

row,Compound,INHIBITION
1,O=C(c1occc1CN1C(=O)Cc2ccccc21)N1CC(O)C1,-89.1%
2,COCCCNC1N=C(n2nc(C)cc2C)Nc2sc3c(c21)CCCC3 (configuration not stated),46.7%
3,CC(C)c1nc(CN(C)C(=O)c2cn3ccsc3n2)cs1,-43.1%
4,CCOc1nc2cnccc2n(CC(=O)NCc2ccc(C)cc2)c1=O,-10.3%
5,CN(CC(O)CO)c1nc(-c2cccnc2)nc2c1CCNC2 (configuration not stated),-79.7%
6,Cc1cc(Br)ccc1C(=O)NCCN1CCCCCC1,30.2%
7,CC(C)(C)CN1CCCC12Cc1ccccc1CNC2=O (configuration not stated),2.53%
8,COCCCC1CCCN(Cc2c(C)ccc3ncccc23)C1 (configuration not stated),37.2%
9,O=C(Cn1ccc2ccccc21)NC[C@@H]1CCCN2CCCC[C@H]12,-14.5%
10,CN(C)c1nc2c(c(N(C)Cc3n[nH]c4c3CCCCC4)n1)CCNC2,40%
11,CC(O)CNCc1ccccc1C(F)(F)F (configuration not stated),-46.2%
12,Cn1cc(CNCCc2cccnc2)c(-c2cccnc2)n1,-35.7%
13,Fc1ccc(CC2CCN(Cc3cscn3)CC2)cc1,50.7%
14,COc1cccc(Cn2cc(N3C(=O)CCC3=O)cn2)c1,-83.8%
15,COc1ccccc1N1CCC(CNCc2cccc(C#N)c2)C1 (configuration not stated),3.2%
16,CN1CCC2(COCCN(Cc3ccc4c(c3)OCO4)C2)C1 (configuration not stated),-102%
17,Cc1nn(CC(C)C)c(N(C)C)c1CNCc1cccc2c1OCO2,29.4%
18,CCOc1ccc(OCCN2CCC(N3CCNC3=O)CC2)cc1,-43.4%
19,c1ccc(C2CCCN(Cc3cc4n(n3)CCNC4)CC2)cc1 (configuration not stated),37.2%
20,CSc1nccc(N2CCC(NCCN3CCOCC3)CC2)n1,-47.4%
21,O=C1CNc2ncnc(N3CCN(Cc4cccc(F)c4)CC3)c2N1,-56.6%
